Screening data: PubChem, National Center for Advancing Translational Sciences (NCATS)
SW480 rereplic = A quantitative high throughput screen for small molecules that induce DNA re-replication in SW480 colon adenocarcinoma cells. SW480 DNA re-replication, Hoechst DNA content imaging, 48 h. Potency, µM (doses to about 46.1 µM), most hits filed as activators. hit rate 1.8% among 340,000. AID 624297, 2012; further: nearly all actives have a fitted effect of over 55% in size
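Quantitative HTS format with DMSO vehicle controls; 48 hr drug incubation at 37 C, then 40 min Hoechst staining and scanning imager measurement at 405 nm excitation.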
TDP1 cell noCPT = qHTS for Inhibitors of human tyrosyl-DNA phosphodiesterase 1 (TDP1): qHTS in cells in absence of CPT. DT40 Tdp1-/- hTDP1 cells, no CPT, ATP luminescence, 48 h. Potency, µM (top dose mostly 46.2 µM), most hits filed as inhibitors. hit rate 15% among 420,000. AID 686978, 2013; further: nearly all actives have a fitted effect of over 55% in size
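Seeded 400 DT40-hTDP1 cells/well (vehicle DMSO, no 20 nM CPT); pinned compounds; ≥48 hr at 37 °C; CellTiter-Glo luminescence as viability measure.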
DT40 TDP1 CPT = qHTS for Inhibitors of human tyrosyl-DNA phosphodiesterase 1 (TDP1): qHTS in cells in presence of CPT | chicken DT40 Tdp1-/-;hTDP1 cells + 20 nM CPT, ATP luminescence, 48 h | Potency, µM (series often up to 46.2 µM), usual class: inhibitors | hit rate 12% among 420,000; further: nearly all actives have a fitted effect of over 55% in size
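Chicken DT40 Tdp1-/- cells complemented with human TDP1, 400 cells/well, exposed to compounds plus 20 nM camptothecin for at least 48 h at 37 C; viability read as ATP content by CellTiter-Glo luminescence.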
Chronic BCR inh = qHTS Assay to Find Inhibitors of Chronic Active B-Cell Receptor Signaling. ABC-DLBCL IkBa-CBG/CBR reporter, luminescence ratio, 4 h. Potency, µM (doses to about 46.1 µM), actives largely listed as inhibitors. hit rate 0.05% among 340,000. AID 493014, 2011; active means well fitted inhibition curve with a large enough effect in the signal ratio, with a control signal flat, not every such curve was filed as active; inconclusive means small, poorly fitted or top-dose-only effect, or effect the other way, or a change in a side signal; the % refers to the signal ratio
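TMD8 human ABC-DLBCL cells with doxycycline-inducible IκBα–green luciferase fusion and unfused red luciferase, in 0.5% FBS medium; compounds up to 46 uM, 4 h at 37C. Green/red luminescence ratio, filter-overlap corrected, fitted to concentration-response curves.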
MCF10A rerep = A quantitative high throughput screen for small molecules that induce DNA re-replication in MCF 10a normal breast cells | Potency, µM (doses to about 46.1 µM), hits mostly activators | hit rate 2.9% among 350,000 | MCF 10A DNA re-replication, Hoechst nuclear intensity, 48 h; further: nearly all actives have a fitted effect of over 50% in size
IL1B secr inh = qHTS for Inhibitors of Inflammasome Signaling: IL-1-beta AlphaLISA Primary Screen | THP-1 LPS/ATP IL-1B secretion, AlphaLISA, 16 h; hits give low values | activity change, % at 57.5 µM | hit rate 4.7% among 360,000; in the data active means activity change below about -50%; inconclusive means mostly about -30% to -49%
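THP-1 cells pretreated 1 hr with compounds (up to 57.5 uM final), then stimulated with LPS (250 ng/mL final) plus ATP (1.25 mM final); secreted IL-1B measured by AlphaLISA after 16 hr, decreased signal indicating inhibition.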
Large screens that a line does not name were inactive. The list is not random: actives were taken first. Their share in the collection is about 19%. Unless noted, the call rests on the fitted dose curve; in most records, active means well fitted curve in the direction sought with a large enough effect; inconclusive means small, poorly fitted or top-dose-only effect, or another doubt; inactive means no such curve, though single readings can be large; an effect the other way counts as inactive or inconclusive.

CN1C(=O)Cc2cc(S(=O)(=O)CCC(=O)N3CCN(c4ccccc4F)CC3)ccc21	DT40 TDP1 CPT inconclusive (no result: SW480 rereplic, Chronic BCR inh, MCF10A rerep, IL1B secr inh)
Cc1ccc(S(=O)(=O)c2c(C)cc(C)[nH]c2=O)c(C)c1	none
COc1ccccc1N(C(=O)c1snc(C(N)=O)c1N)C(C(=O)NC1CCCC1)c1ccc2ncccc2c1 (configuration not stated)	SW480 rereplic inconclusive, MCF10A rerep inconclusive
COc1ccc(OC)c(C(=O)NC(CC(N)=O)c2ccc(N3CCN(c4ccccn4)CC3)c([N+](=O)[O-])c2)c1 (configuration not stated)	TDP1 cell noCPT inconclusive
COc1ccc(C(=O)C2CCCN(Cc3c(F)ccc(F)c3F)C2)c(OC)c1 (configuration not stated)	TDP1 cell noCPT inconclusive, IL1B secr inh -66
CCCc1cc(-c2nc(-c3ccc(Cl)cc3)cs2)ccn1	TDP1 cell noCPT 18.4µM, DT40 TDP1 CPT 18.4µM, Chronic BCR inh inconclusive, MCF10A rerep inconclusive
CCn1c(SCc2nc3scc(-c4ccccc4)c3c(=O)[nH]2)nnc1-c1cccs1	SW480 rereplic inconclusive, TDP1 cell noCPT 21µM, DT40 TDP1 CPT 21µM, Chronic BCR inh inconclusive, MCF10A rerep inconclusive
O=C(CSc1n[nH]c(-c2ccc(F)cc2)n1)N1CCN(c2ccc(F)cc2)CC1	TDP1 cell noCPT 23µM, DT40 TDP1 CPT 16µM (no result: SW480 rereplic, Chronic BCR inh, MCF10A rerep, IL1B secr inh)
O=c1c2ccccc2nc(/C=C/c2ccc(O)cc2)n1CCc1ccccc1	SW480 rereplic inconclusive, TDP1 cell noCPT 8.2µM, DT40 TDP1 CPT 7.3µM, Chronic BCR inh inconclusive, MCF10A rerep 23µM
Cc1cc(C)nc(-n2nc(C)c3c2NC(=O)CC3c2ccccc2OC(C)C)n1 (configuration not stated)	TDP1 cell noCPT 18.4µM, DT40 TDP1 CPT 16.4µM (no result: SW480 rereplic, Chronic BCR inh, MCF10A rerep, IL1B secr inh)
CC(C)Cc1nnc(NC(=O)CCC(=O)N2CCN(c3ccc([N+](=O)[O-])cc3)CC2)s1	SW480 rereplic inconclusive, TDP1 cell noCPT 18.4µM, DT40 TDP1 CPT 14.6µM, Chronic BCR inh inconclusive
Cc1ccc(-n2nc(C(=O)Nc3ccc(Br)cc3C)c(=O)n(C)c2=O)cc1	none (no result: SW480 rereplic, Chronic BCR inh, MCF10A rerep, IL1B secr inh)
CC(C)Cn1c(SCC(=O)NC(=O)NC2CCCC2)nc2ccccc21	TDP1 cell noCPT 16µM, DT40 TDP1 CPT 26µM, Chronic BCR inh inconclusive
CC1Cc2cc(S(=O)(=O)N3CCN(c4cccc(Cl)c4)CC3)ccc2N1C(=O)C1CC1 (configuration not stated)	TDP1 cell noCPT inconclusive, DT40 TDP1 CPT inconclusive, MCF10A rerep inconclusive
COCCNC(=S)N/N=C(\C)c1cccc(OC)c1	Chronic BCR inh inconclusive
C=N[C@@H](C(=O)N[C@@H]1C(=O)N2[C@@H]1SC(C)(C)[C@@H]2C(=O)O)c1ccccc1	none (no result: SW480 rereplic, Chronic BCR inh, MCF10A rerep, IL1B secr inh)
O=[N+]([O-])c1ccc(C[n+]2cccc3ccccc32)cc1	TDP1 cell noCPT inconclusive, DT40 TDP1 CPT inconclusive
COc1ccc(N2CCN(C(=O)CN(c3ccccc3)S(=O)(=O)c3ccc(OC)cc3)CC2)cc1	TDP1 cell noCPT 21µM, DT40 TDP1 CPT inconclusive
Cc1ccc(C)c(NC(=S)NCCc2ccc(F)cc2)c1	SW480 rereplic inconclusive, TDP1 cell noCPT inconclusive, DT40 TDP1 CPT inconclusive, MCF10A rerep inconclusive, IL1B secr inh -67
CC(Oc1ccccc1C(N)=O)C(=O)Nc1ccc(S(=O)(=O)N2CCCC2)cc1 (configuration not stated)	DT40 TDP1 CPT inconclusive
CCOC(=O)CN1C(=O)N(c2ccccc2OC)S(=O)(=O)c2ccccc21	none
Cc1cc(C)n2nc(SCc3cccc(S(=O)(=O)N(C)C)c3)nc2n1	TDP1 cell noCPT 15µM, DT40 TDP1 CPT inconclusive
CCCc1nc(SCC(=O)NCC2CCCO2)c2c(=O)n(C)c(=O)n(C)c2n1 (configuration not stated)	none
CCCCCOc1ccc(C2C(C(=O)c3ccc(C)o3)=C(O)C(=O)N2c2cc(C)on2)cc1 (configuration not stated)	SW480 rereplic inconclusive, TDP1 cell noCPT inconclusive, DT40 TDP1 CPT inconclusive
CC(C)n1ncc2c(C(=O)N3CCN(c4ccccc4)CC3)cc(-c3ccccc3)nc21	TDP1 cell noCPT inconclusive, DT40 TDP1 CPT inconclusive, MCF10A rerep inconclusive
CCNC(=O)Cc1ccc(NC(=O)N2CCCCc3ccccc32)cc1	none (no result: SW480 rereplic, Chronic BCR inh, MCF10A rerep, IL1B secr inh)
COc1ccc(CNCC(O)(c2ccccc2)c2ccccc2)cc1OC	TDP1 cell noCPT 13µM, Chronic BCR inh inconclusive
Cc1cccc(NC(=S)N=Nc2c(O)[nH]c3ccccc23)c1	SW480 rereplic inconclusive, TDP1 cell noCPT 4.6µM, DT40 TDP1 CPT 3.3µM, Chronic BCR inh inconclusive, MCF10A rerep 6.5µM
COc1cc(OC)c(C2=NOC(C(=O)NCc3cccs3)C2)cc1Cl (configuration not stated)	SW480 rereplic 9.2µM, TDP1 cell noCPT 2.3µM, DT40 TDP1 CPT 2.3µM, Chronic BCR inh inconclusive, MCF10A rerep inconclusive
O=C1OC(/C(=C\Nc2ccccc2)[N+](=O)[O-])c2ccccc21 (configuration not stated)	IL1B secr inh -104
COc1ccc(CC(=O)Nc2ccc3nc(Nc4ccc(OC)cc4)cc(C)c3c2)cc1	TDP1 cell noCPT 23µM, DT40 TDP1 CPT inconclusive (no result: SW480 rereplic, Chronic BCR inh, MCF10A rerep, IL1B secr inh)
CCCCN1C(=O)C(=O)NC[C@@H]1Cc1ccc(O)cc1	none (no result: SW480 rereplic, Chronic BCR inh, MCF10A rerep)
